Experiment [1] deals with PRMT1 (protein arginine N-methyltransferase 1). In words: small molecules binding arginine methyltransferase PRMT1 – biochemical, small-molecule microarray, 635 nm fluorescence, primary screen (AID 1088).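 Note: binding of Prmt1 protein to compounds spotted on small-molecule microarray slides.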 The settings on record: higher = more signal.
A short description of experiment [2]: growth effects on S. cerevisiae YJM789 – YJM789 clinical isolate, OD600, 24 h, basal, primary screen (AID 1089).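 Note: growth of clinical yeast isolate S. cerevisiae YJM 789 seeded 1000 cells per well; test concentration not given here.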 The settings on record: higher = more signal, called active from +8 up or from −8 down.
Experiment [3] is described as follows: S. pombe growth modifiers, basal conditions – strain 972, OD600, 24 h, no modulator, primary screen (AID 1090).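 Note: basal condition with compound alone and no growth modifier present; test concentration not given here.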 The note with it: S. pombe 972 growth, higher = more signal, called active from +8 up or from −8 down.
A short description of experiment [4]: budding yeast growth modifiers under rapamycin – strain BY4716, OD600, 96 h, primary screen (AID 1091). Note: test concentration not given here. The note with it: S. cerevisiae BY4716 + rapamycin, higher = more signal, called active from +8 up or from −8 down.
Experiment [5] addresses Torsin-1A-interacting protein 2 (Homo sapiens) (UniProt Q8NFQ8). In words: small molecules binding lysate-expressed LULL1 – cell lysate, human LULL1 lysate, 635/667 nm fluorescence, primary screen (AID 1092).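 Note: probe is lysate of COS7 cells overexpressing human LULL1; score merges per-feature 667 nm fluorescence with signal-to-noise.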 The note with it: small-molecule microarray, hLULL1 lysate binding, 635 nm fluorescence; higher = more signal.
Experiment [6] is described as follows: optical density change of DRC41 E. coli – strain DRC41, OD650, 24 h, E. coli filamentation project, primary screen (AID 1093).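 Note: MC1000 strain lacking acrAB efflux and sulA so SOS filamentation is blocked; test concentration not given here.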 The note with it: E. coli DRC41 growth, higher = more signal, called active from +8 up or from −8 down.
Experiment [7] in a line: probe aLefty2 binding to arrayed compounds – biochemical, biotinylated probe, 635/667 nm fluorescence, primary screen (AID 1094).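 Note: score merges spot fluorescence near 667 nm with spot signal-to-noise ratio.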 The note with it: small-molecule microarray, higher = more signal.
Experiment [8] relates to Noggin (protein binding on small-molecule microarray). In words: small molecules binding Noggin protein – biochemical, 635/667 nm fluorescence, primary screen (AID 1095).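 Note: score merges 667 nm feature fluorescence with signal to noise over triplicate slides.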 The note with it: 635 nm fluorescence, higher = more signal.
The target of experiment [9] is Neurogenic locus notch homolog protein 3 (Homo sapiens) (UniProt Q9UM47). In words: small molecules binding NOTCH3 protein – biochemical, 635/667 nm fluorescence, primary screen (AID 1096). The settings on record: small-molecule microarray, 635 nm fluorescence, higher = more signal.
Chain of Neurogenic locus notch homolog protein 3 (Homo sapiens) (Q9UM47 whole entry, looked up): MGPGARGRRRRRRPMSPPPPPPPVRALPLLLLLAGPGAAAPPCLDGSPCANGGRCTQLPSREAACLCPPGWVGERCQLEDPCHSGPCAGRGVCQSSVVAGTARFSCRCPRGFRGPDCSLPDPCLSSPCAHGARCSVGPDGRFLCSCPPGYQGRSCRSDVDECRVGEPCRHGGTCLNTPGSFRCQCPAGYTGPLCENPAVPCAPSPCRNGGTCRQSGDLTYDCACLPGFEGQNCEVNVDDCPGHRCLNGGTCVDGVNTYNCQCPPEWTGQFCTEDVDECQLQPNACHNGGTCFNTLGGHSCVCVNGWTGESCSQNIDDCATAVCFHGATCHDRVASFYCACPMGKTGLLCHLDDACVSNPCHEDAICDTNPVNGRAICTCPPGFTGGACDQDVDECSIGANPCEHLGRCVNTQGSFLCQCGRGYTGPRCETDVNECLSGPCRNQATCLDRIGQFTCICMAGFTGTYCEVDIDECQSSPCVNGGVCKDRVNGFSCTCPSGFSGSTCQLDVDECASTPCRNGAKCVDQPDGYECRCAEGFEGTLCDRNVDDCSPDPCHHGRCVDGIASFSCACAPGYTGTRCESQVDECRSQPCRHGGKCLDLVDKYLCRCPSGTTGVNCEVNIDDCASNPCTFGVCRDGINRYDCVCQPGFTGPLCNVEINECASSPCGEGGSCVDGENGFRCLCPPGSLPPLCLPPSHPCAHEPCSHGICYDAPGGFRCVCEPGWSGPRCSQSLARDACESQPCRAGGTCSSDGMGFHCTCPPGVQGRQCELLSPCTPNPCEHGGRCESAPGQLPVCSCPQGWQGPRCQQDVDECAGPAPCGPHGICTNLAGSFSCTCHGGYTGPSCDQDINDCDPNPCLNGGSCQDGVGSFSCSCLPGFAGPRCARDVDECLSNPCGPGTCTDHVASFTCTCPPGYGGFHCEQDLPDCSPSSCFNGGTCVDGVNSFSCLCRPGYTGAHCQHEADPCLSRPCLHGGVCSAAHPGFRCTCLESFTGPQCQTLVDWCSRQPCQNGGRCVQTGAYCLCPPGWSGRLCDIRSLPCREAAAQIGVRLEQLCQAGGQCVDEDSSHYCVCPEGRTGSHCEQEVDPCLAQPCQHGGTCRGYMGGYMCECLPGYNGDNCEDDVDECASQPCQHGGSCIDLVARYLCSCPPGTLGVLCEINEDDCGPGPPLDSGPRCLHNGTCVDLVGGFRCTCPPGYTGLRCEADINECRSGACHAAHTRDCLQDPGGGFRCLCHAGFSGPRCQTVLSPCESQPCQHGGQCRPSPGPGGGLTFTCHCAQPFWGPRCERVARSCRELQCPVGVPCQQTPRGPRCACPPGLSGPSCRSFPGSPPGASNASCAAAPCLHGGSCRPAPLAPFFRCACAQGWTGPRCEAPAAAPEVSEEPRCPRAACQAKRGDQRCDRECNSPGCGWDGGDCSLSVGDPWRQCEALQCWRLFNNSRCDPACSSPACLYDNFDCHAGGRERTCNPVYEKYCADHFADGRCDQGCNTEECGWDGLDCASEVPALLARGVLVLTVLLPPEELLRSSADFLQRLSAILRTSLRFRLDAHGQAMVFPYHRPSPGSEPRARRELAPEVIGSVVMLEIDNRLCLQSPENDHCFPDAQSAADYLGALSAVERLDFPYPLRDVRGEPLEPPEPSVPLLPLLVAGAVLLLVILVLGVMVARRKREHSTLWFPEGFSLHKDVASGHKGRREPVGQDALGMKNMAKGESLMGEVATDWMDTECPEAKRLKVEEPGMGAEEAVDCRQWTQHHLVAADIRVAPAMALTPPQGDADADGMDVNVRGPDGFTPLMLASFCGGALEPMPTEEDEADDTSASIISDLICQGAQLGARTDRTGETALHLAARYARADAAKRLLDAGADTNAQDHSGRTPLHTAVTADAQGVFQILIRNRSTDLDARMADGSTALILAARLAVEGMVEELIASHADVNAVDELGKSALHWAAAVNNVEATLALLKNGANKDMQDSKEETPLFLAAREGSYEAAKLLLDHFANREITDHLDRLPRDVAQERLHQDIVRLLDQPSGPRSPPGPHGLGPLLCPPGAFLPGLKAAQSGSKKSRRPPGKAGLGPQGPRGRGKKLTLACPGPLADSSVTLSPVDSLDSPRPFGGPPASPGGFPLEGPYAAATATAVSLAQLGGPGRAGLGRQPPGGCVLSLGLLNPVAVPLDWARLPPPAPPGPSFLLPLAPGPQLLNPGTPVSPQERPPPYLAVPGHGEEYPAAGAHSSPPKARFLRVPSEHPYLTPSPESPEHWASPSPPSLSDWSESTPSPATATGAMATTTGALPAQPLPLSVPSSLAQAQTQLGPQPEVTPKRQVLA
Experiment [10] is described as follows: probe aEGFR binding to arrayed compounds – biochemical, biotinylated probe, 635/667 nm fluorescence, primary screen (AID 1097).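 Note: probe is a biotinylated anti-EGFR antibody binding compounds printed on slides; score combines fluorescence near 667 nm and signal to noise of each spot.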 The note with it: small-molecule microarray, higher = more signal.
Experiment [11] concerns Plasmodium falciparum Sir2 (PF13_0152, Sir2A). Nature of the experiment: Plasmodium falciparum Sir2A binding compounds – biochemical, small-molecule microarray, 635 nm fluorescence, primary screen (AID 1098).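 Note: score merges spot fluorescence intensity with its signal-to-noise ratio.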 The note with it: fluorescence 635 nm, higher = more signal.
Experiment [12] in a line: probe aDKK1 binding to arrayed compounds – biochemical, biotinylated probe, 635/667 nm fluorescence, primary screen (AID 1099).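 Note: score merges 667nm spot fluorescence with signal to noise across triplicate slides; reference of the scale not given here.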 The settings on record: small-molecule microarray, higher = more signal.
Experiment [13] in a line: probe aCHRDL2 binding to arrayed compounds – biochemical, biotinylated probe, 635/667 nm fluorescence, primary screen (AID 1100). The note with it: small-molecule microarray, higher = more signal.
Experiment [14] in a line: change in splice reporter luminescence, either direction, cell-based, HEK293, spliceosome inhibition project, primary screen (AID 1101).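 Note: HEK293 cells carrying a splicing-competent luciferase reporter gene; test concentration not given here.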 The settings on record: HEK293 splicing luciferase reporter, 24 h, higher = more signal, called active from +8 up or from −8 down. For orientation: Reporter assays use an easily measured gene product as a stand-in for the process of interest.

The target in experiment [15] is Fibroblast growth factor 10 (Homo sapiens) (UniProt O15520). Nature of the experiment: compounds binding fibroblast growth factor 10 – biochemical, small-molecule microarray, 635 nm fluorescence, primary screen (AID 1102). The settings on record: FGF10 binding, fluorescence 635 nm, higher = more signal.
Chain of Fibroblast growth factor 10 (Homo sapiens) (O15520 whole entry, looked up): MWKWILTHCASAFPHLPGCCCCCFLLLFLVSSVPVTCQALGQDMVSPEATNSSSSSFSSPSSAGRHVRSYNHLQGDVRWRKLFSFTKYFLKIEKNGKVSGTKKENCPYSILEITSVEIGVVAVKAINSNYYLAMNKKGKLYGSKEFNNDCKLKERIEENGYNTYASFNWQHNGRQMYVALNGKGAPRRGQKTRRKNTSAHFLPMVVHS
The test system of experiment [16] is glycogen synthase kinase-3 (GSK3A per assay name; protocol says GSK3B). Nature of the experiment: compounds binding glycogen synthase kinase-3 – biochemical, small-molecule microarray, 635 nm fluorescence, GSK3A, primary screen (AID 1103). Note: the record names both GSK3A and GSK3B. The settings on record: fluorescence 635 nm, higher = more signal.
Experiment [17] concerns the target Epidermal growth factor receptor (Homo sapiens) (UniProt P00533). Nature of the experiment: compounds binding epidermal growth factor receptor – biochemical, small-molecule microarray, 635 nm fluorescence, primary screen (AID 1104).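 Note: score merges 667 nm emission intensity with spot signal to noise over triplicate slides.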 The note with it: EGFR binding, higher = more signal.
Experiment [18] concerns the target Follistatin-related protein 3 (Homo sapiens) (UniProt O95633). Nature of the experiment: compounds binding follistatin-related protein 3 – biochemical, small-molecule microarray, 635 nm fluorescence, primary screen (AID 1105).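 Note: score merges emission near 667 nm and signal to noise per printed spot across three slides.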 The note with it: FSTL3 binding, higher = more signal.
The target in experiment [19] is Dickkopf-related protein 1 (Homo sapiens) (UniProt O94907). In words: small molecules binding DKK1 protein – biochemical, small-molecule microarray, 635 nm fluorescence scan, primary screen (AID 1106).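 Note: score merges emission near 667 nm with signal to noise over three replicate slides.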 The note with it: higher = more signal.
Chain of Dickkopf-related protein 1 (Homo sapiens) (O94907 whole entry, looked up): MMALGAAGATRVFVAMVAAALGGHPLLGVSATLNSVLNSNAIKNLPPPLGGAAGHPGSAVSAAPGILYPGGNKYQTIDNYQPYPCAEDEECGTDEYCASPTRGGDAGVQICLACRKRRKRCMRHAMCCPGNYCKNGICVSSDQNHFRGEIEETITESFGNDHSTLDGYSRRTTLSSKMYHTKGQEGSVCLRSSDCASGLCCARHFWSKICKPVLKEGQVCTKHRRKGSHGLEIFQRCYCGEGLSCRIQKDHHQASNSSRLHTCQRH
In experiment [20] the test system is Inhibin beta A chain (activin A). Nature of the experiment: small molecules binding activin A – biochemical, small-molecule microarray, 635 nm fluorescence scan, primary screen (AID 1107).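 Note: mouse activin A protein probed at 4.33 µg/mL on printed slides; score merges bound-protein fluorescence near 667 nm with spot signal-to-noise.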 The note with it: INHBA, higher = more signal.

Calls of active or inactive are those of the source.

Chain of Follistatin-related protein 3 (Homo sapiens) (O95633 whole entry, looked up): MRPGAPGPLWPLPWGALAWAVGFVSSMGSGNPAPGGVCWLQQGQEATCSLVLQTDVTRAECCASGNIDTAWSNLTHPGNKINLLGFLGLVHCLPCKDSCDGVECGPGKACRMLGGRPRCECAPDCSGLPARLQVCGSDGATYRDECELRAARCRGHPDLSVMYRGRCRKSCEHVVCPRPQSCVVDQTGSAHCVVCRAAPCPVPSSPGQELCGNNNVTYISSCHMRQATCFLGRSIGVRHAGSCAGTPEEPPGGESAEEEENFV
Chain of Epidermal growth factor receptor (Homo sapiens) (P00533 whole entry, looked up): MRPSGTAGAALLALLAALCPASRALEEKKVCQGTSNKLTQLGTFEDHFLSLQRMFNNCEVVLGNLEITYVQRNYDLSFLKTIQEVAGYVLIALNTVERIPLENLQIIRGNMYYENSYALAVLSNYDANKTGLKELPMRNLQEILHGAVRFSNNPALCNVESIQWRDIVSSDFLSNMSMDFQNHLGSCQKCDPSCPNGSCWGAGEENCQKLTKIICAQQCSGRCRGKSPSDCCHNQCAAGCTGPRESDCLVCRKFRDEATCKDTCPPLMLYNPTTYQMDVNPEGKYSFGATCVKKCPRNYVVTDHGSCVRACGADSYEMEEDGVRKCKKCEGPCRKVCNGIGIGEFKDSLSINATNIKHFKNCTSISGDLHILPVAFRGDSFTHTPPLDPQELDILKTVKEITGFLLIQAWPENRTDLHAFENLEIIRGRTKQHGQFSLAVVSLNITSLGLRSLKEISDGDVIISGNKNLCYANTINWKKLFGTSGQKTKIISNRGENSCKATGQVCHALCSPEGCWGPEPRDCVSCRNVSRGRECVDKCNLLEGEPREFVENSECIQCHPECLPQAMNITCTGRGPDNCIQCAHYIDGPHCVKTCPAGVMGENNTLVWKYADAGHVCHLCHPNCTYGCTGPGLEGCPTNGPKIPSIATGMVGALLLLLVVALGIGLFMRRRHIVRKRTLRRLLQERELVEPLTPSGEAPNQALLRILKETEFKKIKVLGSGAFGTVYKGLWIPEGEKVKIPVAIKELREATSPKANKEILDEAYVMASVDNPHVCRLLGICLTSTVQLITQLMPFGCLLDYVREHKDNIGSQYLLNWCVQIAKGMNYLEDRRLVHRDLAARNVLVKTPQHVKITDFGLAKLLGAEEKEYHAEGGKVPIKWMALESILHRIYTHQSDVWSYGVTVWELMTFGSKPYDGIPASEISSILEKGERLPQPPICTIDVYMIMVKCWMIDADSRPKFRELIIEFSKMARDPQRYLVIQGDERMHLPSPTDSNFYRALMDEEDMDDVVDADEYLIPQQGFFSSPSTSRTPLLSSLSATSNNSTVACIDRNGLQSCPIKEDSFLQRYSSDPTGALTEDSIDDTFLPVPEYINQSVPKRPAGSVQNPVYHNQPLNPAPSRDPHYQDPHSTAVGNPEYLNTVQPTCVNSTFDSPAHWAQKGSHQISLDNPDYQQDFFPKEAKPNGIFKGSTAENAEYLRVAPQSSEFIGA
Chain of Torsin-1A-interacting protein 2 (Homo sapiens) (Q8NFQ8 whole entry, looked up): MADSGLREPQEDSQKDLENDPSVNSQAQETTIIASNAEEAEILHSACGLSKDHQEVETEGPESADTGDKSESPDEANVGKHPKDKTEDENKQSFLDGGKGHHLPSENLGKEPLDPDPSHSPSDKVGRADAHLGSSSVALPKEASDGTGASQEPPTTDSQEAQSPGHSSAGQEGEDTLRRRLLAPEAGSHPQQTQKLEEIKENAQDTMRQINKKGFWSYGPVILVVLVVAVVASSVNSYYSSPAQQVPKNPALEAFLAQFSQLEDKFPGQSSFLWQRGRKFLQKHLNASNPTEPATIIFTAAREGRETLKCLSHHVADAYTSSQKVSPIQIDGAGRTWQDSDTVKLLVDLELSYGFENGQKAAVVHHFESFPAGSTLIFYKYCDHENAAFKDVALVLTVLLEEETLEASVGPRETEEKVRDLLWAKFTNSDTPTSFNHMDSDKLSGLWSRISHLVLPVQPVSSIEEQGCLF

For the compound `COc1cccc([C@H]2Oc3ccc(OC)cc3C(=NOC(C)CN3CCCCc4nc(C)c(C)cc43)[C@@H]2O)c1` (stereo not given in full), the composite z-score came out at 1.03 in [1]; 1.45 in experiment [5]; 0.0344 in [7]; 0.0286 in experiment [8]; 0.32 in experiment [9]; 0.044 in experiment [10]. In addition, the composite z-score in experiment [11] was -0.0106; in [12], -0.151; in experiment [13], -0.223; in experiment [15], 0.422; in [16], -0.313; in experiment [17], 0.132. The figures for the composite z-score in experiment [18], in experiment [19] and in experiment [20] were 0.179, 0.064 and 0.937, respectively. Also, the z-score in [2] is -0.915 (inactive); in [3], -1.19 (inactive); in [4] it was -1.48 (inactive); in experiment [6] it was 1.25 (inactive); in [14] it was -0.49 (inactive).

With `COc1ccc(O[C@H]2C=C[C@@H](c3ccccc3)O[C@@H]2COC(=O)CCC(C)=NOC[C@@H](O)[C@H]2O[C@@H]3OC(C)(C)O[C@@H]3[C@H]2O)cc1`, the composite z-score in experiment [1] was 1.34; in experiment [5] it was 1.48; in [7], -0.103; in experiment [8], 1.41; in experiment [9], 0.763; in [10] it was -0.0592. The composite z-score was 0.933 in [11]; -0.206 in [12]; -0.633 in [13]; 0.766 in experiment [15]; 0.87 in experiment [16]; 0.615 in experiment [17]. Besides, the values for the composite z-score in experiment [18], in experiment [19] and in experiment [20] were 0.847, 0.551 and 0.437, respectively. The z-score in experiment [2] is 0.671 (inactive); in [3] it was 0.0839 (inactive); in [4] it was -0.37 (inactive); in [6], 0.875 (inactive); in experiment [14] it was 0.17 (inactive).

For the compound `COc1cccc([C@H]2Oc3ccc(OC)cc3C(=NOC[C@@H](O)COCc3ccco3)[C@@H]2O)c1`, the composite z-score was -1.03 in [1]; -1.32 in [5]; -0.103 in [7]; -0.149 in [8]; -1.88 in experiment [9]; -0.274 in experiment [10]. Also, the composite z-score in [11] is -0.12; in experiment [12], -0.644; in experiment [13] it was -0.798; in [15], -0.0458; in [16], -0.754; in experiment [17], -1.44. In addition, the composite z-score was -1.3 in [18], 0.13 in [19] and 1.29 in [20]. Besides, the z-score in experiment [2] was -2.24 (inactive); in experiment [3] it was -1.36 (inactive); in experiment [4], -1.22 (inactive); in experiment [6], 0.32 (inactive); in experiment [14] it was -0.469 (inactive).

As for `C[C@H](ON=C1[C@H]2CCn3c(=O)n(-c4ccccc4)c(=O)n3[C@H]2[C@H](O)[C@@H]2O[C@H]12)c1cn([C@H](CO)Cc2ccccc2)nn1`, the composite z-score in experiment [1] is 0.171; in experiment [5], 0.664; in [7] it was -0.175; in experiment [8], 0.222; in experiment [9] it was 0.518; in experiment [10] it was 0.0544. The composite z-score in [11] was -0.0041; in [12], -0.15; in experiment [13], -0.519; in experiment [15], 0.513; in [16], 0.266; in experiment [17], 0.377. The composite z-score in experiment [18] stood at 0.659; in experiment [19] it was 0.559; in experiment [20] it was 0.437. Also, the z-score was -0.915 (inactive) in [2]; -0.348 (inactive) in experiment [3]; -0.173 (inactive) in experiment [4]; 0.547 (inactive) in experiment [6]; -0.421 (inactive) in experiment [14].

As to `CO[C@H]1COC(=O)CC=C[C@H](C)COC(=O)[C@@H](C)NC(=O)CC=C[C@@H]1C`, the composite z-score is 1.53 in [1]; -1.13 in [5]; -0.289 in experiment [7]; 1.88 in [8]; -0.222 in experiment [9]; -0.0606 in [10]. Also, the composite z-score in experiment [11] is 1.56; in [12] it was -0.335; in experiment [13], -1.42; in experiment [15], 0.337; in experiment [16] it was 0.913; in experiment [17], 1.32. Further, the composite z-score came to 1.47 in experiment [18], 1.65 in experiment [19] and 0.872 in experiment [20]. For the same compound, the z-score in experiment [2] is -0.78 (inactive); in [3], -0.809 (inactive); in experiment [4], -1.18 (inactive); in [6] it was 0.0007 (inactive); in [14], -1.31 (inactive).

Source of the values: PubChem BioAssay.
